{"source": "ChEMBL document CHEMBL3988442", "about": "“University of Dundee, Small-Polar-MMV Screening Library” (2021)", "note": "Among all 53,000 compounds or so, about 900 (1.7%) showed an effect of 50% or more. What follows is part of a selection rich in strong results, with near analogues and random picks from the rest.", "data": [{"system": "Mycobacterium tuberculosis", "experiment": "Cornell - Phenotypic assay to identify agents that inhibit growth of Mycobacterium tuberculosis", "assay_type": "functional", "design": "scale not given: direction of the effect not stated beside the values", "details": "10 mM as filed; unlikely as a test dose", "units": {"Percent Effect": "%"}, "values": [{"smiles": "O=C(NCc1ccc(Br)cc1)C1(O)CCSCC1", "Percent Effect": 26.99}, {"smiles": "Cc1ncsc1CN1C[C@@H]2COC[C@]2(C(=O)NCc2ccccn2)C1.O=C(O)C(F)(F)F.O=C(O)C(F)(F)F", "Percent Effect": 34.64}, {"smiles": "CCOc1c(Cl)cccc1NCc1cc(C)on1", "Percent Effect": 15.54}, {"smiles": "Fc1ccccc1CN1CCCN(c2ncnc3[nH]ccc23)CC1", "Percent Effect": 14.79}, {"smiles": "O=C1CN([C@@H]2CC[C@@H](NS(=O)(=O)c3ccc(F)cc3)[C@H]2O)CCN1", "Percent Effect": 42.43}, {"smiles": "COc1cccc(CN2CCN(c3noc(C(C)C)n3)CC2)c1F", "Percent Effect": 42.13}, {"smiles": "COc1cn(-c2ccccc2)nc1C(=O)NCCN1CCCC(C)C1", "note": "(stereo not drawn)", "Percent Effect": -24.88}, {"smiles": "CCc1ncc(CN[C@@H]2CCCN(C(C)=O)[C@H]2c2ccc(C)s2)cn1.Cl", "Percent Effect": 15.97}, {"smiles": "Cc1nccn1CCCn1cncc1-c1ccc2c(c1)CCCN2C.Cl", "Percent Effect": 0.2069}, {"smiles": "c1ccc2oc(CCCN3CCCC3Cn3cncn3)nc2c1", "note": "(stereo not drawn)", "Percent Effect": 23.86}, {"smiles": "CS(=O)(=O)N1CC(c2n[nH]c3ncccc23)C1", "Percent Effect": -14.19}, {"smiles": "c1ccc(CN2CCC(c3nccnc3-n3ccnc3)CC2)cc1", "Percent Effect": -13.47}, {"smiles": "COC1CCN(C(=O)c2c(Cl)c3ccccc3n2C)CC1", "Percent Effect": 49.28}, {"smiles": "O=C(CN1CCC2(CC1)NC(=O)c1cc(Br)ccc1N2)NC1CC1", "Percent Effect": -67.58}, {"smiles": "CC(C)c1nn(C)c(N(C)C)c1CNCc1ccnn1C", "Percent Effect": 65.83}, {"smiles": "O=C(CSC1CCCC1)N1CCN(C(=O)C2CC2c2cccs2)CC1", "note": "(stereo not drawn)", "Percent Effect": 19.24}, {"smiles": "c1ccc2sc(CN3CCCC3c3noc(C4CC4)n3)nc2c1", "note": "(stereo not drawn)", "Percent Effect": 50.21}, {"smiles": "CN1CC[C@]2(CN(CC3CC3)C[C@H]2c2ccccc2)C1=O", "Percent Effect": -29.63}, {"smiles": "Cn1cccc1C(O)CNS(=O)(=O)Cc1ccccc1", "note": "(stereo not drawn)", "Percent Effect": -41.72}, {"smiles": "Cn1cc(N2C(=O)CC[C@@H]3[C@H]2CCN3Cc2cccc(C#N)c2)cn1.O=C(O)C(F)(F)F.O=C(O)C(F)(F)F", "Percent Effect": 14.16}, {"smiles": "COc1cccc(CN(C)C(=O)CCC(=O)c2ccccc2)c1OC", "Percent Effect": 8.094}, {"smiles": "c1coc(CNCC2Cn3nncc3CO2)c1", "note": "(stereo not drawn)", "Percent Effect": -14.67}, {"smiles": "CCCc1nc2c(c(C)c(C)n2Cc2cccnc2)c(N)c1CC", "Percent Effect": 0.8008}, {"smiles": "CC(=O)N[C@@H]1CN(c2nc(CO)cs2)C[C@H]1c1ccc(C)o1", "Percent Effect": 3.039}, {"smiles": "Cc1ccc(-c2ccc(Cl)nn2)cc1S(N)(=O)=O", "Percent Effect": 6.758}, {"smiles": "COc1ccc(Cl)cc1CCNC(=O)NCc1ccncc1", "Percent Effect": 59.54}, {"smiles": "CC1CN(c2ccc(CNC(=O)NCCO)cn2)CCO1", "note": "(stereo not drawn)", "Percent Effect": 2.175}, {"smiles": "O=S(=O)(c1ccccc1)N1CCC2(CCCN2Cc2cccc(F)c2)C1", "note": "(stereo not drawn)", "Percent Effect": 5.302}, {"smiles": "COc1ccc(-n2cnc(Cl)c2CO)cc1", "Percent Effect": 11.93}, {"smiles": "O=C(c1cc(C2CC2)[nH]n1)N1CCN(Cc2ccc(Cl)cc2)CC1", "Percent Effect": -11.68}, {"smiles": "O=S(=O)(NCCNc1cc(-n2cccc2)ncn1)c1cccs1", "Percent Effect": 51.47}, {"smiles": "COC(=O)[C@H](CC(C)C)NC(=O)c1snnc1-c1ccc(OC)cc1", "Percent Effect": 25.36}, {"smiles": "Cc1ccccc1CC(=O)NCc1cnc(CC2CCN(C)CC2)cn1", "Percent Effect": 48.16}, {"smiles": "CO[C@@H]1CN(C)S(=O)(=O)[C@@]12CCN(Cc1ccccc1)C2", "Percent Effect": 9.469}, {"smiles": "CC(C)(C)c1nc(CN(CCO)Cc2cc(Br)ccc2F)no1", "Percent Effect": 21.92}, {"smiles": "Clc1cc(CN2CCCN3CCCC3C2)c2ncccc2c1", "note": "(stereo not drawn)", "Percent Effect": 58.38}, {"smiles": "Cc1nc(C)n(CC2CCCN(c3ncnc4ccsc34)C2)n1", "note": "(stereo not drawn)", "Percent Effect": 51.96}, {"smiles": "O=C1NCCCc2[nH]c(Cc3cccc(Cl)c3)nc21", "Percent Effect": -7.355}, {"smiles": "CCC(=O)N1CCC(c2cc(Nc3ncccn3)nc(C)n2)C1", "note": "(stereo not drawn)", "Percent Effect": -34.07}, {"smiles": "Cl.NCC(=O)N1CCCC1c1n[nH]cc1-c1ccccc1F", "note": "(stereo not drawn)", "Percent Effect": -8.12}, {"smiles": "CCCn1cc(C(=O)N2CCCC2(C)c2nc(C)cc(N)n2)cn1", "note": "(stereo not drawn)", "Percent Effect": -4.951}, {"smiles": "CCc1cc(NCc2ccccc2CN2CCCC2)n2ncnc2n1", "Percent Effect": -6.247}, {"smiles": "CCCNC(=O)NC(=O)CNc1c(F)cccc1N1CCCC1", "Percent Effect": -0.2754}, {"smiles": "COc1cc(C(=O)NS(=O)(=O)c2ccc(C#N)cc2)ccc1C", "Percent Effect": -19.49}, {"smiles": "COc1ccc(NC2CCCN(Cc3cnc(N(C)C)s3)C2)cc1OC", "note": "(stereo not drawn)", "Percent Effect": 55.76}, {"smiles": "Cc1cnn(CCNCc2ccc(OCc3csc(C)n3)cc2)c1", "Percent Effect": 22}, {"smiles": "CCc1nc(C2CCCN2C(=O)c2csc(COC)n2)no1", "note": "(stereo not drawn)", "Percent Effect": -20.84}, {"smiles": "COc1cccc2c1OCC(CNc1cc(N)nc(SC)n1)C2", "note": "(stereo not drawn)", "Percent Effect": 106}, {"smiles": "Cc1ccc(CNS(=O)(=O)CCCC#N)cc1F", "Percent Effect": 6.478}, {"smiles": "COC(=O)[C@H](C)NC(=O)c1cc(-c2cccc(Cl)c2)no1", "Percent Effect": 105.7}, {"smiles": "CNc1ccc(C2CN(c3nc(C)cc(C)n3)CCO2)nc1", "note": "(stereo not drawn)", "Percent Effect": 51.49}, {"smiles": "Cn1cccc1C(CNC(=O)COc1ccc(Cl)cc1Cl)N1CCCC1", "note": "(stereo not drawn)", "Percent Effect": 27.47}, {"smiles": "CC(C)c1cc(N2CCC(N)CC2)n2nccc2n1", "Percent Effect": 24.37}, {"smiles": "CCS(=O)(=O)CC(=O)Nc1cc(-c2cccc(F)c2F)n[nH]1", "Percent Effect": 15.94}, {"smiles": "Cn1ccc2c(NC(=O)Cn3ncc4c(c3=O)CCCC4)cccc21", "Percent Effect": 50.09}, {"smiles": "CN(C)CC(=O)N1CCN(C(=O)c2cccc3[nH]ncc23)CC1", "Percent Effect": 11.64}, {"smiles": "CNC(=O)C1(C)CN(c2nnc(C)c3ccccc23)CCO1", "note": "(stereo not drawn)", "Percent Effect": 14}, {"smiles": "CCOc1cc(CN(C)CCCC#N)ccc1OC(F)F", "Percent Effect": 7.532}, {"smiles": "Cc1cc(C)c(C(=O)N2CCCC(C(=O)CCc3ccccc3)C2)cn1", "note": "(stereo not drawn)", "Percent Effect": 16}, {"smiles": "CCCc1nc(NC2(COC)CCCC2)c2cnn(C)c2n1", "Percent Effect": 21.48}, {"smiles": "CCN1CC(COC(=O)c2ccccc2Cl)CC1=O", "note": "(stereo not drawn)", "Percent Effect": 9.93}, {"smiles": "CS(=O)(=O)N1CCCC(c2cccc(-c3ccccc3F)n2)C1", "note": "(stereo not drawn)", "Percent Effect": 29.33}, {"smiles": "N#Cc1nc(COc2ccc3c(c2)OCO3)oc1N1CCCCCC1", "Percent Effect": 35.88}, {"smiles": "O=C(c1ccoc1)N1CCCn2cnc(COCC3CC3)c2C1", "Percent Effect": 7.498}, {"smiles": "Cc1cc(C)n(C2CN(c3ncnc4[nH]ccc34)C2)n1", "Percent Effect": -54.22}, {"smiles": "CC(C)c1ncncc1C(=O)N1CCN(Cc2ccsc2)CC1", "Percent Effect": 5.12}, {"smiles": "CCC(CO)NCc1ccc(-c2ccc(F)cc2)o1.Cl", "note": "(stereo not drawn)", "Percent Effect": 35.55}, {"smiles": "CC1c2ccc(F)cc2CCN1C(=O)c1nc(=O)[nH][nH]1", "note": "(stereo not drawn)", "Percent Effect": 10.03}, {"smiles": "Cc1cc(CNCc2c(C)n(CC(C)C)c3ccccc23)[nH]n1", "Percent Effect": 57.75}, {"smiles": "CCC(C(=O)N(C)C)n1ccc2ncccc2c1=O", "note": "(stereo not drawn)", "Percent Effect": 6.503}, {"smiles": "Cc1onc(-c2ccncc2)c1C(=O)NC1CCCOC1", "note": "(stereo not drawn)", "Percent Effect": 52.15}, {"smiles": "c1ccc(C2CCN(c3cncc(-n4cccn4)n3)CC2)cc1", "Percent Effect": 25.96}, {"smiles": "COc1ncccc1CNCc1c(C(C)C)nn(C)c1OC", "Percent Effect": 20.17}, {"smiles": "Cc1ccc(CN2CC[C@H]3C[C@H](c4nc(C5CC5)cs4)O[C@@H]3C2)o1", "Percent Effect": 67.24}, {"smiles": "CC(Cc1ccco1)NS(=O)(=O)N1CCCCCC1", "note": "(stereo not drawn)", "Percent Effect": 68.78}, {"smiles": "CCC(=O)c1ccccc1NN1c2ccccc2C(=O)C1(C)OC", "note": "(stereo not drawn)", "Percent Effect": 13.72}, {"smiles": "CC(C)c1ccc(CN2CCN(C(=O)c3cc(C4CC4)[nH]n3)CC2)cc1", "Percent Effect": -22.19}, {"smiles": "O=C(Nc1cccnn1)NC(CCCO)c1ccccc1", "note": "(stereo not drawn)", "Percent Effect": -8.222}, {"smiles": "CN(C)c1ccc(C(=O)NCCCc2ccccn2)cn1", "Percent Effect": -1.76}, {"smiles": "COCCNc1ccc(CC2CCCN(C3CCCC3)C2)nn1", "note": "(stereo not drawn)", "Percent Effect": 39.43}, {"smiles": "CC(=O)N1CCC[C@@H](NCc2cccc(F)c2)[C@@H]1c1ccc(C)s1.Cl", "Percent Effect": -22.92}, {"smiles": "COC(=O)c1cc(OCC2CCC2)cc(C(=O)N[C@H]2CCCC[C@@H]2O)c1", "Percent Effect": 13.96}, {"smiles": "C=C/C=c1\\c(=C/C)oc2c(NCc3ccccc3)nc(C)nc12", "Percent Effect": 70.49}, {"smiles": "Cc1ccc(-c2noc(CN3CC(n4cc(C)cn4)C3)n2)cc1", "Percent Effect": 41.03}, {"smiles": "CCn1nc(C)cc1C(=O)N1C[C@@H]2C[C@@H](c3nnc(C)[nH]3)O[C@@H]2C1", "Percent Effect": -8.9}, {"smiles": "CCSc1cc(C(=O)NCCc2nnc(-c3ccco3)[nH]2)ccn1", "Percent Effect": -11.72}, {"smiles": "CCCc1nnc(N2CCN(c3ccccc3F)CC2)o1", "Percent Effect": -12.77}, {"smiles": "O=C(c1ccccc1F)N1CC[C@@H]2CN(c3ncccn3)CCO[C@@H]2C1", "Percent Effect": 12.82}, {"smiles": "O=C(O)C(F)(F)F.c1cncc(C2CC3(CCN(c4cnccn4)CC3)c3ccccc32)c1", "note": "(stereo not drawn)", "Percent Effect": 50.88}, {"smiles": "CC1Cc2ccccc2N1Cc1occc1C(=O)OCC(N)=O", "note": "(stereo not drawn)", "Percent Effect": 46.11}, {"smiles": "CC(=O)NCc1cc2n(n1)CCN(Cc1cccc(Cl)c1Cl)C2", "Percent Effect": 13.71}, {"smiles": "Fc1cccc(-c2cccc(N3CCC(NC4CCCOC4)CC3)c2)c1", "note": "(stereo not drawn)", "Percent Effect": 23.21}, {"smiles": "CCN(CC)c1nc(Nc2cccc(C(=O)O)c2)nc2ccccc12", "Percent Effect": -13.69}, {"smiles": "O=S1(=O)C[C@@H]2[C@H](C1)N(Cc1cc(Cl)cc(Cl)c1)CCN2CC1CC1", "Percent Effect": 85.08}, {"smiles": "Cc1nn(C)cc1NC(=O)CC1CCN(C(=O)Cc2ccccc2)CC1", "Percent Effect": -9.652}, {"smiles": "Cc1cc(NC(=O)c2ccccc2Br)n(C)n1", "Percent Effect": 11.86}, {"smiles": "CN(CC1COc2ccccc2O1)C(=O)C1=NN(C)C(=O)CC1", "note": "(stereo not drawn)", "Percent Effect": 21.15}, {"smiles": "CNc1cc(CCNC(=O)CC(C)C)nc(-c2ccccn2)n1", "Percent Effect": 53.37}, {"smiles": "CCS(=O)(=O)CCN1CCC(N(C)Cc2noc(C(C)C)n2)C1", "note": "(stereo not drawn)", "Percent Effect": 13.23}, {"smiles": "CC(C)S(=O)(=O)CC(=O)NCC(Cc1ccc(F)cc1)C(N)=O", "note": "(stereo not drawn)", "Percent Effect": 7.629}, {"smiles": "Cc1nn(C)cc1CN1CCc2nc3sccc3c(=O)n2CC1", "Percent Effect": 50.52}, {"smiles": "O=C(O)C(F)(F)F.O=C(c1ccc(F)cc1)N1C[C@@H]2CCN(c3cccnc3)C[C@@H]2C1", "Percent Effect": -2.234}, {"smiles": "O=C(O)C(F)(F)F.O=C([C@H]1CC[C@@H]2[C@@H](CCN2C2CCOCC2)O1)N1CCOCC1", "Percent Effect": 0.461}]}]}
